Assay in all cases: NCI-60 one-dose screen, 48 h (100 = growth as untreated, 0 = no growth, -100 = all killed)
In assay [1] the test system is DU-145 prostate. As to conditions: 10 µM unless noted.
In assay [2] the test system is K-562 leukemia. The note with it: 10 µM unless noted.
In assay [3] the test system is MALME-3M melanoma. The note with it: 10 µM unless noted.
The test system of assay [4] is MDA-MB-231 breast. The note with it: 10 µM unless noted.
Assay [5] relates to RXF 393 renal. As to conditions: 10 µM unless noted.
Assay [6] relates to SF-268 CNS. The note with it: 10 µM unless noted.
Assay [7] has as its system SF-295 CNS. As to conditions: 10 µM unless noted.
Assay [8] deals with SF-539 CNS. As to conditions: 10 µM unless noted.
The subject of assay [9] is UACC-257 melanoma. As to conditions: 10 µM.
The test system of assay [10] is M14 melanoma. As to conditions: 10 µM unless noted.

About 83,000 compounds went through this panel and 20% of them were active in at least one assay; those are over-represented in the sample as a whole.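 Step 1: grow cells in 96-well plates. Step 2: add test compound at a single concentration. Step 3: incubate 48 h. Step 4: record percent growth.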 A number with no mark means an inactive call. The source made the active and inactive calls. Rule for the calls: active = growth percent below 10; inactive = the rest.

In the case of `Cc1ccc(OCCn2c(C)nn(-c3ccc(Cl)cc3)c2=O)cc1`, the growth in assay [1] is 135%; in assay [2] it was 107%; in assay [3], 99.8%; in assay [4], 103%; in assay [5], 125%; in assay [6], 117%. Besides, the growth in assay [7] was 98.9%; in assay [8], 110%; in assay [9], 104%; in assay [10] it was 102%.
Take `c1cc(-c2ccc3c(c2)OCO3)n2nccc2n1`: the growth was 106% in assay [1]; 102% in [2]; 104% in assay [3]; 106% in assay [4]; 96.4% in assay [5]; 104% in assay [6]. Besides, the growth in assay [7] is 99.9%; in assay [8], 89.1%; in assay [9] it was 103%; in [10], 109%.
For `Cc1cc(N/C=c2\sc3ncnn3c2=O)no1`, the growth in [1] is 93.7%; in [2], 98.5%; in assay [3], 87.3%; in assay [4] it was 102%; in [5] it was 113%; in [6], 90.1%. Moreover, the growth in assay [7] was 99%; in assay [8] it was 107%; in [9], 105%; in assay [10] it was 92.8%.
Turning to `CCC1=C[C@@H]2CN(C1)Cc1c([nH]c3ccccc13)[C@@](C(=O)OC)(c1cc3c(cc1OC)N(C=O)[C@H]1[C@@](O)(C(=O)OC)[C@H](OC(C)=O)[C@]4(CC)[C@@H]5C[C@@H]5CN5CC[C@]31[C@@H]54)C2`, the growth in assay [1] is -9.76% (active); in [2], 9.35% (active); in assay [3], 40.4%; in assay [4] it was -24% (active); in assay [5], 40.7%; in assay [6], 16.1%. Besides, the growth in [7] was -32.8% (active); in assay [8], -18.1% (active); in assay [9], 52.5%; in assay [10], 3.92% (active).
`COc1ccc(/C=N/NC(=O)Cn2c(Cc3cccc4ccccc34)nc3ccccc32)cc1`: the growth in assay [1] is 105%; in [2] it was 89.4%; in assay [3], 92.4%; in assay [4], 91.2%; in assay [5], 109%; in [6], 95.6%. Further, the growth in assay [7] was 88.9%; in [8] it was 90.7%; in assay [9], 99.4%; in [10], 105%.
For `O=c1c2cccc3c(Nc4ccc(F)cc4)ccc(c32)c2nc3ccccc3n12`, the growth was 95.5% in assay [1]; 89.5% in assay [2]; 94.1% in assay [3]; 70.9% in [4]; 98% in [5]; 95.3% in assay [6]. In addition, the growth was 109% in assay [7], 83.8% in assay [8], 86.2% in [9] and 96.7% in [10].
On to `COc1ccc(NC(=O)CSc2nc3ccccc3c(=O)n2Cc2cc(OC)c(OC)c(OC)c2)cc1`, for which the growth in assay [1] is 95.6%; in [2], 79.8%; in [3] it was 88.2%; in [4] it was 73.8%; in assay [5], 82.9%; in assay [6], 85.1%. For the same compound, the growth in assay [7] was 106%; in assay [8], 79%; in [9] it was 94.3%; in assay [10], 99.4%.
Consider `O=C(COc1ccccc1)N1N=C(c2ccc(Cl)cc2)CC1c1c[nH]c2ccccc12` (stereo not given), for which the growth in [1] is 92%; in assay [2] it was 71.2%; in [3], 74.1%; in [4], 47.7%; in assay [5], 103%; in [6] it was 71.9%. In addition, the growth was 92.1% in assay [7], 87.1% in assay [8], 89.1% in assay [9] and 83.1% in [10].
For the compound `COc1cc(C(=O)OCCCCCCCCCCC[P+](c2ccccc2)(c2ccccc2)c2ccccc2)ccc1O`, the growth in assay [1] is 10.6%; in assay [2] it was -37.8% (active); in [3], -77.4% (active); in [4], -69.4% (active); in assay [5] it was -53.4% (active); in assay [6], -74.3% (active). In addition, the growth in [7] is -31.9% (active); in [8], -57.3% (active); in [9], -21.6% (active); in assay [10], -24.5% (active).
Take `COC1=CC(c2ccc[nH]2)=N/C1=C\c1[nH]c(C)c(C(=O)CCCCC(=O)Nc2ccccc2)c1C`: the growth is 6.29% (active) in assay [1]; 62.4% in assay [2]; 87.7% in assay [3]; -10.1% (active) in assay [4]; -63.9% (active) in assay [5]; 44.1% in assay [6]. Also, the growth was -2.61% (active) in assay [7], 78.6% in assay [8], 74.4% in [9] and 13.1% in assay [10].
In the case of `CCNC(=O)CCCCC(=O)c1c(C)[nH]c(/C=C2\N=C(c3ccc[nH]3)C=C2OC)c1C`, the growth in assay [1] was 2.48% (active); in assay [2], 51.5%; in assay [3], 51.6%; in assay [4] it was 0.721% (active); in [5], -48% (active); in [6], 27.2%. In addition, the growth was -22.1% (active) in assay [7], 54.8% in assay [8], 54.6% in assay [9] and 5.27% (active) in assay [10].
For `COc1ccc([N+](=O)[O-])c(/C=C/C(=O)c2ccccn2)c1`, the growth in assay [1] is 28.5%; in assay [2], 21%; in assay [3], 91%; in [4], 86.2%; in assay [5], 74.1%; in assay [6], 89.1%. The growth in [7] is 133%; in [8], 95.2%; in assay [9], 96.9%; in assay [10] it was 104%.
With `CC(C)[C@H](CO)Nc1nc(Nc2ccc(C(=O)NCCNS(=O)(=O)c3cccc4c(N(C)C)cccc34)c(Cl)c2)c2ncn(C(C)C)c2n1`, the growth in assay [1] was 29%; in [2] it was 10.9%; in [3] it was 51.2%; in [4], 7.36% (active); in assay [5], -57.1% (active); in assay [6] it was 0.765% (active). Moreover, the growth in assay [7] is -16.5% (active); in [8] it was -50.2% (active); in assay [9], 3.15% (active); in assay [10] it was 23.5%.

These data come from PubChem BioAssay (NCI).
